In PubChem BioAssay AID2110 (National Center for Advancing Translational Sciences (NCATS), 2009):
Values joined by “and” are separate entries in the source; they are usually repeats but may differ in a detail not shown here. Identical values can stand only once. Records with an inconclusive call do not appear. Active and inactive are the calls of the source. Calls follow the shape of the dose curve; as a rule, active = well fitted curve in either direction with a large enough effect; inconclusive = small, poorly fitted or top-dose-only effect; inactive = no such curve, though single readings can be large or run the other way.

These molecules were tested against Lysosomal alpha-glucosidase (Homo sapiens) (UniProt P10253) (assay: Confirmation of Inhibitors and Activators of Purified Human alpha-Glucosidase Using an Alternate Red Fluorescent Susbtrate). Settings: purified enzyme, red fluorogenic substrate; series mostly up to 63.4 µM.
Description: NIH Chemical Genomics Center [NCGC]
NIH Molecular Libraries Probe Production centers Network [MLPCN]
Assay Submitter (PI): Wei Zheng
Alpha-glucosidase is responsible for hydrolysis of terminal, non-reducing 1,4-linked alpha-D-glucose residues with release of alpha-D-glucose. It is a lysosomal hydrolase that is required for the degradation of a small percentage (1-3%) of cellular glycogen in human. Deficiency of this enzyme results in glycogen-storage disease type II (GSDII), also referred to as Pompe disease, an autosomal recessive disorder. Structurally normal glycogen is accumulated in lysosomes and cytoplasm in affected patients, primarily in muscle tissues. Excessive glycogen storage within lysosomes may interrupt normal functioning of other organelles and leads to cellular injury. In turn, this leads to enlargement and dysfunction of the entire organ involved (eg, cardiomyopathy and muscle weakness).
It has reported that the improper folding and trafficking of alpha-glucosidase resultinged from the genetic mutations may account for a significant number of Pomrope patients. […] We optimized this alpha-glucosidase assay in 1536-well plate format for identifying the novel small molecule inhibitors with the structures other than the sugar analogs in order to develop the new pharmacological chaperones. This assay attempted to confirm hits from the primary screening using an alternate fluor than the primary screen used.
NCGC Assay Protocol Summary:
This is a fluorogenic enzyme assay with resorufin-alpha-D-pyranoside as the substrate and recombinant human alpha-glucosidase as the enzyme preparation. Upon the hydrolysis of this fluorogenic substrate, the resulting product, resorufin, can be excited at 573 nm and emits at 610 nm which can be detected by a standard fluorescence plate reader. Data were normalized to the controls for basal activity (without enzyme) and 100% activity (with enzyme). The AC50 values were determined from concentration-response data modeled with the standard Hill equation.
Assay buffer: 50 mM citric acid (titrated with potassium phosphate to pH 5.0), 0.005% Tween-20, pH 5.0. (pH 5.0 is an optimal condition for this enzyme assay)
1536-well assay protocol for the human alpha-glucosidase:
(1) Add 2 ul/well of enzyme (4 nM final)
(2) Add 23 nL compounds in DMSO solution. The final titration was 0.7 nM to 77 uM.
(3) Add 1 ul of substrate (400 uM final)
(4) Incubate at room temperature for 20 min.
(5) Add 2 ul stop solution (1M NaOH and 1M Glycine mixture, pH 10)
(6) Detect the assay plate in a ViewLux plate reader (PerkinElmer) with Ex=365 nm and Em=440nm.
Keywords: Alpha-glucosidase, Pompe Disease, pharmacological chaperone, chaperone therapy, high throughput screening, alpha-glucosidase inhibitor, MLSMR, MLSCN, NIH Roadmap, qHTS and NCGC
With `COc1ccc(CCn2c3c(c(=O)[nH]c2=S)CN(CC(C)C)CN3)cc1OC` the Potency was 0.631 µM (active). With `CCCN1CNc2c(c(=O)[nH]c(=S)n2CCc2cccc(OC)c2OC)C1` the Potency was 10 µM (active). `CC(=O)c1ccc(N2CCN(S(=O)(=O)c3ccc4c(c3)OCC(=O)N4)CC2)cc1` was tested, and the Potency was “inactive”. For `CCCN1CNc2c(c(=O)[nH]c(=S)n2CCc2cc(Cl)cc(Cl)c2)C1`, the Potency was 2 µM (active). In the case of `CCCN1CNc2c(c(=O)[nH]c(=S)n2CCc2ccc(OC)cc2OC)C1`, the Potency is reported as 2.51 µM (active). `OCCNc1nc(-c2cccs2)nc2ccccc12` was tested, and the Potency was “inactive”. For `CC(=O)c1ccc(N2CCN(S(=O)(=O)c3ccc4c(c3)CC(=O)N4)CC2)cc1`, the Potency was 919 nM [inhibitor] (active) and 1.06 µM [inhibitor] (active) and 1.3 µM [inhibitor] (active). `CC(=O)c1ccc(N2CCN(S(=O)(=O)c3ccc(N4CCCC4=O)cc3)CC2)cc1` was tested, and the Potency was “inactive”. `CC(=O)N1CCN(S(=O)(=O)c2ccc3c(c2)CC(=O)N3)CC1` was tested, and the Potency was 14.9 µM [inhibitor] (active). In the case of `COc1cc(NS(C)(=O)=O)ccc1Nc1c2ccccc2nc2ccccc12`, the Potency is reported as “inactive”. For `CCCN1CNc2c(c(=O)[nH]c(=S)n2CCCc2ccccc2)C1`, the Potency was 31.6 µM (active). For `CCCN1CNc2c(c(=O)[nH]c(=S)n2CCc2ccc(OC)cc2)C1`, the Potency was 6.31 µM (active). For `CC(=O)c1ccc(N2CCN(S(=O)(=O)c3ccc4c(c3)CCCN4C(C)=O)CC2)cc1`, the Potency was “inactive”. `N#Cc1ccc(N2CCN(S(=O)(=O)c3ccc4c(c3)CC(=O)N4)CC2)cc1` was tested, and the Potency was 3.26 µM [inhibitor] (active). `CC(=O)c1ccc(N2CCN(S(=O)(=O)c3ccc4c(c3)oc(=O)n4C)CC2)cc1` was tested, and the Potency was “inactive”. `CCCN1CNc2c(c(=O)[nH]c(=S)n2CCc2ccc(C)c(C)c2)C1` was tested, and the Potency was 1.12 µM (active). In the case of `CCCN1CNc2c(c(=O)[nH]c(=S)n2CCc2c(C)cccc2C)C1`, the Potency is reported as 3.16 µM (active). In the case of `CCCN1CNc2c(c(=O)[nH]c(=S)n2CCc2cccc(C)c2)C1`, the Potency is reported as 7.08 µM (active). `COc1ccc(N2CCN(S(=O)(=O)c3ccc4c(c3)CC(=O)N4)CC2)cc1` was tested, and the Potency was 18.8 µM [inhibitor] (active). With `CCCN1CNc2c(c(=O)[nH]c(=S)n2CCc2ccsc2)C1` the Potency was 25.1 µM (active). With `CC(=O)c1ccc(N2CCN(S(=O)(=O)c3ccc4c(c3)CCC(=O)N4)CC2)cc1` the Potency was “inactive”. With `COc1ccc(CCn2c3c(c(=O)[nH]c2=S)CN(C)CN3)cc1OC` the Potency was 7.94 µM (active). `CCCN1CNc2c(c(=O)[nH]c(=S)n2Cc2ccc(OC)c(OC)c2)C1` was tested, and the Potency was 2.82 µM (active). `COc1ccc(CCn2c3c(c(=O)[nH]c2=S)CN(Cc2ccccc2)CN3)cc1OC` was tested, and the Potency was 1.78 µM (active). For `COc1ccc(CCn2c3c(c(=O)[nH]c2=S)CN(c2ccccc2)CN3)cc1OC`, the Potency was 7.94 µM (active). With `CC(=O)c1ccc(N2CCN(S(=O)(=O)c3ccc4[nH]c(=O)oc4c3)CC2)cc1` the Potency was “inactive”. For `COc1ccc(CCc2c[nH]c(=O)c3cncnc23)cc1OC`, the Potency was “inactive”. With `N#CC(=C(\N)Sc1ccccc1N)/C(C#N)=C(/N)Sc1ccccc1N` the Potency was 44.7 µM (active). `COc1ccc(CCn2c(=S)[nH]c(=O)c3c(C)cc(C)nc32)cc1OC` was tested, and the Potency was “inactive”. For `CCCN1CNc2c(c(=O)[nH]c(=S)n2CCc2c(Cl)cccc2Cl)C1`, the Potency was 1.12 µM (active). With `CCCN1CNc2c(c(=O)[nH]c(=S)n2CCC(C)(C)C)C1` the Potency was “inactive”. With `CCCN1CNc2c(c(=O)[nH]c(=S)n2CCc2ccc(OC)c(OC)c2)C1` the Potency was 2 µM (active). For `CCCN1CNc2c(c(=O)[nH]c(=S)n2CCc2ccc3c(c2)OCCO3)C1`, the Potency was 1.12 µM (active). In the case of `CCCN1CNc2c(c(=O)[nH]c(=S)n2CCc2ccc(C)cc2)C1`, the Potency is reported as 11.2 µM (active). In the case of `Cc1ccc(S(=O)(=O)N2CCN(C(=O)N(c3ccccc3)c3ccccc3)CC2)cc1`, the Potency is reported as “inactive”. For `O=C1Cc2cc(S(=O)(=O)N3CCN(c4cccc(C(F)(F)F)c4)CC3)ccc2N1`, the Potency was 14.9 µM [inhibitor] (active). For `Clc1ncc(C#Cc2ccccc2)c2ncncc12`, the Potency was “inactive”. In the case of `CC(=O)c1ccc(N2CCN(S(=O)(=O)c3ccc4c(c3)CC(C)N4C(C)=O)CC2)cc1` (stereo not given), the Potency is reported as “inactive”. With `CCCN1CNc2c(c(=O)[nH]c(=S)n2CCC(C)C)C1` the Potency was “inactive”. In the case of `CC(=O)c1ccc(N2CCN(C(=O)c3ccc4c(c3)CCC(=O)N4)CC2)cc1`, the Potency is reported as “inactive”.
